Out of some 9,400 compounds screened, fewer than 10 were called active. Inconclusive results (about 5%) are left out. How the calls were made is not given here. Only a sample is shown. Results with a measured potency or affinity are listed apart.

The nature of the test: Vibrio cholerae quorum sensing activators, luminescence (AID 686977). Particulars: V. cholerae quorum sensing reporter, 6 h, active compounds read high; dose 50, dose unit µM unless noted.
On to `O=C(Nc1cccc(F)c1)c1cccnc1N1CCOCC1`, for which the luminescence is 80 (inactive).

As to `COc1ccccc1N1CCN(C(=O)Oc2ccccc2)CC1`, the luminescence is 0 (inactive).

With `COc1cc(S(=O)(=O)N2CCC(N3CCCCC3)CC2)ccc1-n1cnnn1`, the luminescence is 0 (inactive).

For `CC(Oc1ccc(-c2ccccc2)c(F)c1)c1ccn(S(=O)(=O)c2ccc(F)cc2)n1` (stereo not given), the luminescence was 120 (inactive).

`COc1ccccc1NC(=O)C1=C(C)NC(=O)NC1c1ccc(C)cc1` (stereo not given): the luminescence was 80 (inactive).

Take `O=C(O)CCCSCC(=O)Nc1ccccc1`: the luminescence was 0 (inactive).

For the compound `O=C(C[n+]1ccc(C(=O)N/N=C/c2ccc(OCc3ccccc3)cc2)cc1)c1ccccc1`, the luminescence was 0 (inactive).

Turning to `CCOC(=O)C1=C(C)Nc2nnnn2C1c1ccc(OC)c(Br)c1` (stereo not given), the luminescence was 0 (inactive).

`Cc1c(Cl)cccc1NC(=O)CN1C(=O)CSc2ncccc21`: the luminescence is 0 (inactive).

For the compound `O=c1cc(NC2CCCCC2)c2ccccc2o1`, the luminescence is 0 (inactive).

With `CCOc1ccc(CNC(=O)C(CC)n2nc(C)n3c(cc4occc43)c2=O)cc1OC` (stereo not given), the luminescence is 0 (inactive).

Regarding `CNc1ccccc1-c1nc2ccccc2n(C)c1=O`, the luminescence was 0 (inactive).

In the case of `O=C(Nc1ccc(Cl)cn1)C1CCCN1S(=O)(=O)c1ccc(Cl)cc1` (stereo not given), the luminescence was 0 (inactive).

`CCC(Oc1ccccc1)C(=O)Nc1ccccc1OC` (stereo not given): the luminescence was 0 (inactive).

`CCOCCn1c(SCCc2ccccc2)nc2c1c(=O)[nH]c(=O)n2C`: the luminescence is 0 (inactive).

Consider `Cc1nn(C2CCS(=O)(=O)C2)c(Cl)c1/C=C/C(=O)OCC(=O)Nc1ccccc1OC(F)F` (stereo not given), for which the luminescence is 0 (inactive).

`COc1ccc(S(=O)(=O)Cc2ccc(C(=O)NCc3ccccn3)o2)cc1`: the luminescence was 0 (inactive).

On to `CCOC(=O)N1CCN(C(=O)CSc2nc3c([nH]c4ccccc43)c(=O)n2C)CC1`, for which the luminescence is 40 (inactive).

On to `C#CCN1C(=O)C2C(C(=O)NC)C3C=CC2(O3)C1C(=O)NCc1ccc(OC)cc1` (stereo not given), for which the luminescence was 40 (inactive).

In the case of `CCCNC(=O)C(NS(=O)(=O)c1ccc2c(c1)c(=O)n(C)c(=O)n2C)c1ccccc1` (stereo not given), the luminescence is 40 (inactive).

On to `CN[C@H]1[C@@H](O)[C@H](O[C@H]2[C@@H](O)[C@@H](OC3OC(CN)=CCC3N)[C@H](N)C[C@@H]2N)OC[C@@]1(C)O` (stereo not given in full), for which the luminescence was 40 [dose 10, dose unit µg/mL] (inactive).

For `CCc1ccc(CCC(=O)Nc2ccc(C)c(C)c2)o1`, the luminescence was 0 (inactive).

On to `CCc1cccc(OCCOCCN2CCCC2)c1`, for which the luminescence was 40 (inactive).

Take `CCOC(=O)c1ccccc1NC(=O)c1cc(S(=O)(=O)N2CCOCC2)ccc1F`: the luminescence is 0 (inactive).

For the compound `Cc1ccc(S(=O)(=O)CCc2nnc(NC(=O)C3CCCO3)s2)cc1` (stereo not given), the luminescence was 0 (inactive).

Consider `COC(=O)c1cc(-c2ccc(Br)cc2)n[nH]1`, for which the luminescence is 0 (inactive).

For `CN(C)S(=O)(=O)c1ccc(S(=O)(=O)N2CCN(CCC#N)CC2)cc1`, the luminescence was 40 (inactive).

Turning to `COc1cc(C2Nc3ccc4ncccc4c3C3=C2C(=O)CC(C)(C)C3)cc(OC)c1O` (stereo not given), the luminescence is 0 (inactive).

For `CN(CC(=O)N1CCc2ccccc2C1)S(=O)(=O)c1ccc2c(c1)c(=O)n(C)c(=O)n2C`, the luminescence was 40 (inactive).

As for `CCOc1ccc(CCNC(=O)Cn2c(=O)oc3ccccc32)cc1OCC`, the luminescence is 0 (inactive).

In the case of `COC(=O)c1cc(=O)n(CCc2ccc(OC)c(OC)c2)c(=Nc2ccc(F)c(Cl)c2)s1`, the luminescence was 40 (inactive).

`CCc1nnc(NC(=O)CSc2nnc(-c3ccco3)n2C)s1`: the luminescence is 0 (inactive).

For `CN/C(=C/[N+](=O)[O-])NCCSCc1csc(CN(C)C)n1`, the luminescence is 0 [dose 10, dose unit µg/mL] (inactive).

Take `CCCCCCN1CC(O)=C(c2ccccc2)C1=N`: the luminescence is 0 (inactive).

With `CC1CCN(C(=O)CSc2nc3c(cnn3-c3ccc(Cl)cc3)c(=O)[nH]2)CC1`, the luminescence is 0 (inactive).

The values are drawn from PubChem BioAssay AID686977 (Southern Research Specialized Biocontainment Screening …, 2013).
